Reference: a collection of fitness landscapes (doi:10.1126/science.1257360)
In all, about 140,000 sequences were measured (“enrichment ratio after two sorts for PhoP signalling”: median about 0, highest 2% from about 11 on). The sample as a whole holds a higher share of the highest values than the screen did.

B1: PhoQ; a variant is named by its letters at X, in order, P23837 (parent)
chain: MKKLLRLFFPLSLRVRFLLATAAVVLVLSLAYGMVALIGYSVSFDKTTFRLLRGESNLFYTLAKWENNKLHVELPENIDKQSPTMTLIYDENGQLLWAQRDVPWLMKMIQPDWLKSNGFHEIEADVNDTSLLLSGDHSIQQQLQEVREDDDDAEMTHSVAVNVYPATSRMPKLTIVVVDTIPVELKSSYMVWSWFIYVLSANLLLVIPLLWVAAWWSLRPIEALAKEVRELEEHNRELLNPATTRELTSLVRNLNRLLKSERERYDKYRTTLTDLTHSLKTPLXXLQXXLRSLRSEKMSVSDAEPVMLEQISRISQQIGYYLHRASMRGGTLLSRELHPVAPLLDNLTSALNKVYQRKGVNISLDISPEISFVGEQNDFVEVMGNVLDNACKYCLEFVEISARQTDEHLYIVVEDDGPGIPLSKREVIFDRGQRVDTLRPGQGVGLAVAREITEQYEGKIVAGESMLGGARMEVIFGRQHSAPKDE

Variants of: B1
Assay: enrichment ratio after two sorts for PhoP signalling (ratio (wild type AVST 3.29)); higher = more functional
Settings: with PhoP (E. coli)

Variant | enrichment ratio
FMYR | ≤ 0.25
FQIQ | ≤ 0.25
MCFN | 4.25
HKST | ≤ 0.25
NMST | ≤ 0.25
AMST | 12.2
DMST | ≤ 0.25
AKST | 6.32
TKST | 15.4
YFCR | 0.754
YQIY | ≤ 0.25
WDCT | ≤ 0.25
QRCY | ≤ 0.25
MGWY | 4.8
RGCY | ≤ 0.25
GGCY | 16.1
MGCY | 29.2
TGCY | 8.48
QHTT | ≤ 0.25
KNTT | ≤ 0.25
ERTE | ≤ 0.25
QKMV | ≤ 0.25
TYTC | ≤ 0.25
KMSG | ≤ 0.25

Variant | enrichment ratio
TMSN | 12.5
TMSG | 24.1
DMSG | ≤ 0.25
MMSN | ≤ 0.25
NMSN | ≤ 0.25
PCVI | ≤ 0.25
GRTV | ≤ 0.25
FFSS | ≤ 0.25
TESS | 15
NESS | ≤ 0.25
QGSS | 14.4
QDSS | ≤ 0.25
MESS | 5.15
QESS | 19.7
QRSS | ≤ 0.25
FVSS | ≤ 0.25
IMKM | ≤ 0.25
LFRM | ≤ 0.25
TWVL | ≤ 0.25
WRGV | ≤ 0.25
KLPK | ≤ 0.25
EIYQ | ≤ 0.25
YTCF | 2.21
CTCF | ≤ 0.25

Variant | enrichment ratio
MCCF | 4.87
SNCF | 4.82
KCCF | ≤ 0.25
STCF | 15.9
SQCF | 11.4
SRCF | ≤ 0.25
NECF | ≤ 0.25
SCCF | 13.7
SECF | 13.9
MECF | ≤ 0.25
PQGD | ≤ 0.25
YMHS | ≤ 0.25
GKRI | ≤ 0.25
SAIV | 3.88
ERRA | ≤ 0.25
MTCF | 1.4
TTCF | 17.7
LTCF | ≤ 0.25
IHTH | ≤ 0.25
LQWA | ≤ 0.25
TAMY | 17.4
TAIE | ≤ 0.25
KAME | ≤ 0.25
NAMY | ≤ 0.25

Variant | enrichment ratio
TAME | 15.7
KAMY | ≤ 0.25
RLHS | ≤ 0.25
THTF | 0.991
SFPM | ≤ 0.25
RSPG | ≤ 0.25
IAHL | ≤ 0.25
KAHL | ≤ 0.25
THHL | 2.02
QTHL | 4.03
TAHL | 17.4
NAHL | ≤ 0.25
FFHL | ≤ 0.25
QGHL | 18.3
QSHL | 13.5
QAHL | 16.7
KSHL | ≤ 0.25
YAHL | ≤ 0.25
KINI | ≤ 0.25
SEPT | ≤ 0.25
NNGF | ≤ 0.25
LQLD | ≤ 0.25
NKMF | ≤ 0.25
KANF | ≤ 0.25

Variant | enrichment ratio
QAHM | 22.3
QANF | 21
NANF | ≤ 0.25
NQNF | ≤ 0.25
QAQF | ≤ 0.25
QDHM | ≤ 0.25
QAHF | 15.5
YAHM | ≤ 0.25
QAHK | ≤ 0.25
QQNF | 16.3
QLNF | ≤ 0.25
HNRG | ≤ 0.25
WPAL | ≤ 0.25
GSVC | ≤ 0.25
LGSN | ≤ 0.25
MHVR | ≤ 0.25
WLSV | ≤ 0.25
WRAR | ≤ 0.25
KRNR | ≤ 0.25
ECFS | ≤ 0.25
GTNF | ≤ 0.25
STNF | 12.6
ANNF | 12.9
SLNF | 1.82

Variant | enrichment ratio
AINF | 1.66
TTNF | 6.07
ATNF | 20.9
YTNF | ≤ 0.25
CTNF | ≤ 0.25
SCNF | 14.3
KYNF | ≤ 0.25
AHNF | 9.49
PREH | ≤ 0.25
GASC | ≤ 0.25
FFHE | ≤ 0.25
DQPT | ≤ 0.25
LMDV | ≤ 0.25
FSAH | 0.363
SQND | ≤ 0.25
IRPQ | ≤ 0.25
YYNE | ≤ 0.25
GEVM | 13.6
GEVY | 15.9
GEGM | ≤ 0.25
GEYY | ≤ 0.25
GEVA | ≤ 0.25
GEVG | 8.67
ISQH | ≤ 0.25

Variant | enrichment ratio
HWRW | ≤ 0.25
LGRG | ≤ 0.25
HLTF | ≤ 0.25
GMTM | ≤ 0.25
GNAM | 35.8
GIRM | ≤ 0.25
MNAM | 1.4
TNCK | ≤ 0.25
LNAM | ≤ 0.25
GIMD | ≤ 0.25
TNAM | 15.7
GMAM | 24.3
NNAM | ≤ 0.25
GMGM | ≤ 0.25
GIAM | 33.4
RPAK | ≤ 0.25
YHSF | ≤ 0.25
QLDG | ≤ 0.25
PCCG | ≤ 0.25
DCDI | ≤ 0.25
YLVR | ≤ 0.25
QLDF | ≤ 0.25
IHCL | ≤ 0.25
FHCR | ≤ 0.25

Variant | enrichment ratio
VVAM | ≤ 0.25
LQPE | ≤ 0.25
YRAY | ≤ 0.25
SGLT | 12.3
SGDK | ≤ 0.25
SGNT | ≤ 0.25
SGDN | ≤ 0.25
SGLI | 16.2
SGLA | 8.41
KDVP | ≤ 0.25
RAKD | ≤ 0.25
AQRK | ≤ 0.25
ADSW | ≤ 0.25
HKSI | ≤ 0.25
AQSI | 18.6
KKSI | ≤ 0.25
TKSI | 14.9
TISI | 16.9
AISW | 11.4
TISK | 3.65
WISW | ≤ 0.25
ARSI | ≤ 0.25
TISR | 6.92
SLDN | ≤ 0.25

Variant | enrichment ratio
QVPH | ≤ 0.25
WSQP | ≤ 0.25
DYLR | ≤ 0.25
WNLT | ≤ 0.25
RHIF | ≤ 0.25
HCDL | ≤ 0.25
WISI | ≤ 0.25
AKDH | ≤ 0.25
AISI | 22
AHSI | ≤ 0.25
AKSI | 22.7
ADSI | ≤ 0.25
ENLY | ≤ 0.25
RIVL | ≤ 0.25
YQAH | ≤ 0.25
TFMT | ≤ 0.25
HGLI | 13.3
GVLA | 4.95
LNLI | ≤ 0.25
HYLI | ≤ 0.25
HGCI | 17.9
HGCS | ≤ 0.25
HGCK | ≤ 0.25
GNLI | 15.8

Variant | enrichment ratio
GVLI | 15.6
GILI | 8.37
HGDK | ≤ 0.25
NVLI | ≤ 0.25
LTRF | ≤ 0.25
QPSN | ≤ 0.25
PTQL | ≤ 0.25
YSHY | ≤ 0.25
QGDK | ≤ 0.25
CNLI | 12.7
WGLA | ≤ 0.25
TGLI | 12.2
WGLT | ≤ 0.25
QGLI | 13.3
FFLI | ≤ 0.25
NGLI | 2.73
CNHF | ≤ 0.25
RGLI | ≤ 0.25
WGLI | 13.6
CFLI | ≤ 0.25
VTWM | ≤ 0.25
QDLV | ≤ 0.25
WQPN | ≤ 0.25
FGKS | ≤ 0.25

Variant | enrichment ratio
MGDK | ≤ 0.25
GGLI | 11.9
YHLI | ≤ 0.25
TKLI | 13
MKLI | 3.78
MGLI | 14.4
AKLI | 4.91
MGLS | 5.14
NILI | 0.917
PKIA | ≤ 0.25
NPEC | ≤ 0.25
DYPI | ≤ 0.25
HHAA | ≤ 0.25
VYEG | ≤ 0.25
GTRK | ≤ 0.25
AKAK | ≤ 0.25
DHNF | ≤ 0.25
WHAF | ≤ 0.25
SGWI | 2.76
SGPN | ≤ 0.25
SGKH | ≤ 0.25
SGVG | 5.22
SGGD | ≤ 0.25
SGQN | ≤ 0.25

Variant | enrichment ratio
SGVK | ≤ 0.25
TGVN | 5.82
SGVS | 13
SGQH | 11.9
SGVN | 16.8
SGVA | 19
VDSY | ≤ 0.25
ELCR | ≤ 0.25
DCKP | ≤ 0.25
MYPK | ≤ 0.25
EFWG | ≤ 0.25
AFDK | ≤ 0.25
FLSH | ≤ 0.25
MHCH | ≤ 0.25
SEFH | 4.4
EFPG | ≤ 0.25
REIT | ≤ 0.25
HGRF | ≤ 0.25
SGGM | 8.79
TGVQ | 7.73
SGGG | ≤ 0.25
SGVQ | 20.5
SGWM | 9.28
SGVM | 13.3

Variant | enrichment ratio
HQTQ | ≤ 0.25
KFHQ | ≤ 0.25
PSSG | ≤ 0.25
AGQH | ≤ 0.25
HPFG | ≤ 0.25
NWHP | ≤ 0.25
LKHK | ≤ 0.25
FCCM | ≤ 0.25
FSCM | 16.6
MMCM | ≤ 0.25
NSCM | ≤ 0.25
KCCM | ≤ 0.25
LCCM | ≤ 0.25
TSCM | 25.8
VSCK | ≤ 0.25
VSCM | 13.1
RSCM | ≤ 0.25
VCCM | 13.1
KSCM | ≤ 0.25
